Source: PubChem (several laboratories)
Sampled rows, rich in hits. Any-hit rate of the full collection: about 2%.
697 NFkB inh: inhibitors of PMA/ionomycin-induced NF-kB reporter, 697 cells, primary screen, B-cell NF-kB inhibitor project, cell-based, luminescence, uHTS | 697 B-cell NF-kB luciferase reporter, 16 h | inhibition, % at 4 µM | actives 0.33% (n = 330,000) | AID 435022, 2010; in the data active means inhibition above about 35%
GalR3 antag: GalR3 antagonists in HEK293 cells, primary screen, cell-based, fluorescence readout; actives 0.44% (n = 360,000); HEK293 GalR3-CNG cAMP membrane potential fluorescence; galR3 body fused to GalR1 C-terminus; AID 651719, 2012; inhibition, % at 3 µM;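 active means inhibition above the screen-wide average plus 3 SD, cut at about 13% in these data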;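 further: forskolin and galanin both at EC90 stimulate the cells; cAMP rise reported by CNG channel membrane potential dye signal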
Target sequence (O60755 1-299 limits assumed): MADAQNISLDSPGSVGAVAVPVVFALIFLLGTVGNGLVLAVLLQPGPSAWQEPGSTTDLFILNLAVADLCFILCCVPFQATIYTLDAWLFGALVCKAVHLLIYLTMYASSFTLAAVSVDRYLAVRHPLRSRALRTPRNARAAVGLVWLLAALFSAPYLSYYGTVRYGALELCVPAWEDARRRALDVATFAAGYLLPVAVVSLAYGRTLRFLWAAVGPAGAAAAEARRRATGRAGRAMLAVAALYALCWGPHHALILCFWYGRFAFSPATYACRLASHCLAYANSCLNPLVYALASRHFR
NR2F2 inh: NR2F2 transcriptional activity inhibitors, primary screen, cell-based, luciferase reporter, HEK293T, luminescence | actives 0.7% (n = 370,000) | inhibition, % at 8.6 µM | COUP transcription factor 2 (Homo sapiens), P24468 | HEK293T NGFI-A luciferase reporter | AID 686940, 2013;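 active means inhibition above a per-plate cutoff, mean inhibition of test wells between control levels plus 3 SD, cut at about 38% in these data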;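 further: cells cotransfected with COUP-TFII expression vector driving the NGFI-A reporter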
Target sequence (P24468 whole entry, looked up): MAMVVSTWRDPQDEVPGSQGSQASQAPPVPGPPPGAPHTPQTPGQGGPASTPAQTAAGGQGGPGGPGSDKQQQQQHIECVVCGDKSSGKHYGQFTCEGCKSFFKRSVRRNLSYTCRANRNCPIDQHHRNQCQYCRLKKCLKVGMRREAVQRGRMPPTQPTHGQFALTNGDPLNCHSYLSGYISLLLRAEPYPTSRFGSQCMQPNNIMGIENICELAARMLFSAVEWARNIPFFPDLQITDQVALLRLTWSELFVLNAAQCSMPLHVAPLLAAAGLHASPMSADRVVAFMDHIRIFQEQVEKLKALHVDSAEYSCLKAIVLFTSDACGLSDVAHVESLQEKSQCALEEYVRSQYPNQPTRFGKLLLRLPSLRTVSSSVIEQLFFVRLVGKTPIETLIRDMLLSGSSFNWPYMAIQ
Gli-Sufu block: Gli-Sufu pathway antagonists, primary screen, luciferase luminescence, Sufu-KO-LIGHT cells, uHTS. AID 588413, 2011. inhibition, % at 5 µM. Sufu-KO-LIGHT fibroblasts, Gli luciferase reporter luminescence. actives 0.74% (n = 340,000);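 active means inhibition above about 55%, limit read from the data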
Jurkat NFkB inh: inhibitors of induced NF-kB luciferase reporter, primary screen, TCR NF-kB activation inhibitor project, cell-based, luminescence, uHTS; AID 435003, 2010; inhibition, % at 4 µM; actives 0.53% (n = 330,000); Jurkat, PMA/ionomycin-induced NF-kB luciferase reporter; in the data active means inhibition above about 50%
Gli-Sufu confirm: Gli-SUFU pathway antagonists, confirmation, single concentration, luciferase luminescence, Sufu-KO-LIGHT cells | shares compounds with Gli-Sufu block | Gli luciferase reporter | inhibition, % at 5 µM | actives 40% (n = 2,500) | AID 602428, 2012;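 active means mean inhibition at 5 µM reaching about 45%, limit read from the data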
SufuKO cytotox: cytotoxicity in Sufu-KO-LIGHT cells, confirmation, cytotoxicity control for Gli-SUFU antagonist project, cell-based, ATP luminescence, single concentration; shares compounds with Gli-Sufu block; cytotoxicity, % at 5 µM; actives 32% (n = 2,500); AID 651994, 2013;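 active means mean cytotoxicity at 5 µM above about 25%, limit read from the data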;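 further: cells exposed to compound overnight for roughly 16 to 18 hours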
Wnt3a cs: Wnt3a reporter signal inhibition, confirmation, counter-screen for Gli-SUFU antagonist project, Wnt-LIGHT cells, luminescence, single concentration; shares compounds with Gli-Sufu block; Wnt3a-driven luciferase reporter; inhibition, % at 6.25 µM; actives 20% (n = 2,500);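 active means mean inhibition above about 25%, limit read from the data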
Large screens that a line does not name were inactive (follow-up assays come after a bar, where shown).

C=CCCc1ccc(C#N)c(SCc2c(C(=O)OCC)c3cc(OC(C)=O)c(Br)cc3n2C)n1	Gli-Sufu block 73 (no result: GalR3 antag, NR2F2 inh) | Gli-Sufu confirm 85 | SufuKO cytotox 43 | Wnt3a cs 41
COc1ccc(-c2nc3n(c(=O)c2C#N)CCS3)cc1	Gli-Sufu block 56.0 | Gli-Sufu confirm inactive | SufuKO cytotox inactive | Wnt3a cs inactive
O=C1CN(C(=O)c2ccccc2F)c2ccccc2N1	none
COc1cc(/C=C2/NC(=O)N(Cc3ccccc3F)C2=O)ccc1O	Gli-Sufu block 71 | Gli-Sufu confirm 54 | SufuKO cytotox inactive | Wnt3a cs 37
COc1cccc(NC(=O)CCS(=O)(=O)c2ccc3c(c2)oc(=O)n3C)c1	none | Gli-Sufu confirm inactive | SufuKO cytotox 26 | Wnt3a cs inactive
Cc1ccc(C(=O)C2CCN(CC(=O)N(C)C3CCCCC3)CC2)cc1	none (no result: 697 NFkB inh, GalR3 antag, Gli-Sufu block, Jurkat NFkB inh)
Cc1cc(C(=O)N/N=C2/CC(C)CC(C)(C)C2)c(C)o1 (stereo not given)	none | Gli-Sufu confirm inactive | SufuKO cytotox inactive | Wnt3a cs inactive
COc1ccc(-c2cc3ccc(OCC(C)=O)cc3oc2=O)cc1OC	none
COc1ccc(CNC(=O)CN2CCC(NC(=O)c3ccc(OC)cc3)CC2)cc1	Gli-Sufu block 62.3 | Gli-Sufu confirm inactive | SufuKO cytotox inactive | Wnt3a cs inactive
CN(C)c1ccc(NC(=S)OC2CCC23CCC(c2ccccc2)CC3)cc1 (stereo not given)	none (no result: 697 NFkB inh, GalR3 antag, Gli-Sufu block, Jurkat NFkB inh)
CCC[C@H]1[C@@H](NC(=O)c2cccc(C)c2)CC[C@@]23CCCN2C(=O)CCC[C@@H]13	none (no result: 697 NFkB inh, GalR3 antag, Gli-Sufu block, Jurkat NFkB inh)
Cc1cccc(CCN2C(N(C)C)=NC[C@@H]2CC(C)C)c1	none | Gli-Sufu confirm 56 | SufuKO cytotox inactive | Wnt3a cs inactive
COc1ccc(-c2[nH]c3ccccc3c2SCCNC(=O)c2ccccc2)cc1	none (no result: GalR3 antag)
C#CCNC(=O)C[C@H]1C[C@@]2(C(=O)OC)C(=C[C@H](COCc3ccccc3)O[C@@H]2C)N(CCc2ccc(OC)c(OC)c2)C1=O	none (no result: 697 NFkB inh, GalR3 antag, Gli-Sufu block, Jurkat NFkB inh)
COc1cc(NC(=O)CSc2nncn2C)cc(OC)c1OC	none
CCCCCCC/C=C(\C)[C@@H](O)[C@@H](C)C(=O)N1CCC[C@@H]1C(=O)O[C@H](C(=O)O[C@@H](C)C(=O)O)[C@@H](C)CC	none (no result: 697 NFkB inh, GalR3 antag, Gli-Sufu block, Jurkat NFkB inh)
CCn1c(NCc2ccco2)nc2c1c(=O)n(C)c(=O)n2C	none
COc1ccc(C(=O)Nc2ccc(N3CCOCC3)cc2)cc1S(=O)(=O)N1CCOCC1	none
CCc1nccn1CC(=O)c1ccc(O)c(O)c1	none (no result: 697 NFkB inh, GalR3 antag, Gli-Sufu block, Jurkat NFkB inh)
CCOC(=O)c1cc(CC)sc1NC(=O)c1cc(OCC)c(OCC)c(OCC)c1	Gli-Sufu block 99 | Gli-Sufu confirm inactive | SufuKO cytotox inactive | Wnt3a cs inactive
O=C(CN1C(=O)c2ccccc2S1(=O)=O)c1ccccc1F	Gli-Sufu block 60 | Gli-Sufu confirm 78 | SufuKO cytotox inactive | Wnt3a cs 89
C[C@@H]1/C=C/CC(=O)N[C@H](c2ccccc2)[C@H](C)/C=C/CC(=O)N[C@@H]1c1ccccc1	none (no result: 697 NFkB inh, GalR3 antag, Gli-Sufu block, Jurkat NFkB inh)
COC(=O)C1CN(Cc2cn(Cc3ccccc3)nn2)CCS(=O)(=O)N1Cc1ccc(F)cc1 (stereo not given)	none (no result: 697 NFkB inh, GalR3 antag, Gli-Sufu block, Jurkat NFkB inh)
COc1ccc(-n2c(CCC(=O)O)ccc2-c2ccccc2)cc1	none
c1csc(-c2ccc(N3CCOCC3)nn2)c1	none
CCN(CCCNC(=O)C1CCC(=O)N1Cc1ccccc1Cl)c1cccc(C)c1 (stereo not given)	none
O=C(NCCN1C(=O)S/C(=C\c2ccc(OC(F)F)cc2)C1=O)C1=COCCO1	none (no result: GalR3 antag, NR2F2 inh)
CC(C)(C)c1ccc(C(=O)NCCCN2CCN(CCCNC(=O)c3ccc(C(C)(C)C)cc3)CC2)cc1	Gli-Sufu block 71.7 | Gli-Sufu confirm inactive | SufuKO cytotox inactive | Wnt3a cs inactive
O=S(=O)(/N=C(\c1ccccc1)N1CCOCC1)c1cccs1	none
O=C(Nc1nc(=O)c2ccccc2s1)c1ccccc1	none
Cc1ccccc1-c1cccc([C@@H]2C[C@H]3[C@H](CON3C)CN2C(=O)C(C)(C)C)c1	none (no result: 697 NFkB inh, Jurkat NFkB inh)
Cc1ccc(-c2cc[n+](Cc3ccccc3)cc2)cc1	Gli-Sufu block 62 | Gli-Sufu confirm 78 | SufuKO cytotox 41 | Wnt3a cs 26
COc1ccc2[nH]c(=O)c(CN(C3CCCCC3)C(c3nnnn3Cc3ccco3)C(C)C)cc2c1 (stereo not given)	none (no result: GalR3 antag, NR2F2 inh)
CCOCCCNC(=O)c1ccc2c(c1)ncn2-c1ccc(C)cc1C	none
CNc1nc(NCc2ccccc2)c2ccccc2n1	Gli-Sufu block 57 | Gli-Sufu confirm inactive | SufuKO cytotox inactive | Wnt3a cs inactive
O=C(CN1C(=O)c2ccccc2S1(=O)=O)c1cccc(Br)c1	Gli-Sufu block 67 | Gli-Sufu confirm 74 | SufuKO cytotox inactive | Wnt3a cs 85
NNC(=O)c1csc(-c2cccc(C(F)(F)F)c2)n1	Gli-Sufu block 95 | Gli-Sufu confirm inactive | SufuKO cytotox inactive | Wnt3a cs inactive
COc1ccccc1CNC(=O)C[C@H]1CC[C@H]2[C@H](COc3ccc(NS(=O)(=O)c4ccc(C)cc4)cc3C(=O)N2C)O1	none (no result: 697 NFkB inh, GalR3 antag, Gli-Sufu block, Jurkat NFkB inh)
CC1=Nc2cccc3cccc(c23)N1C	Gli-Sufu block 70 | Gli-Sufu confirm 89 | SufuKO cytotox inactive | Wnt3a cs inactive
CCCCSc1nc2sc3c(c2c(=O)n1-c1ccc(C)cc1)CCN(C)C3	none | Gli-Sufu confirm 49 | SufuKO cytotox inactive | Wnt3a cs inactive
COc1ccc(OCCC(=O)NCCN2CCOCC2)cc1	none | Gli-Sufu confirm inactive | SufuKO cytotox inactive | Wnt3a cs inactive
COC(=O)[C@]12C[C@H](CC(=O)NCc3ccccc3)C(=O)N(CCc3ccc(OC)c(OC)c3)C1=C[C@H](COCc1ccccc1)O[C@@H]2C	none (no result: 697 NFkB inh, GalR3 antag, Gli-Sufu block, Jurkat NFkB inh)
CCOC(=O)c1ccc(NC(=S)N(CCCN2CCN(C)CC2)Cc2cccs2)cc1	Gli-Sufu block 60 | Gli-Sufu confirm inactive | SufuKO cytotox 27 | Wnt3a cs inactive
